# Assay results: PubChem BioAssay (EPA / NIEHS)
# Several values for one entry are separate records, joined by “and”; a condition that tells them apart may be missing. Identical values can stand only once. Records with an inconclusive call do not appear. More than one record can exist for a structure, and the calls need not agree. Activity calls are given as the source filed them. The calls were made as follows, unless noted: active = hit-call score of the fitted dose curve at least 0.9, where 1 is the maximum; inconclusive = response in the unintended direction; inactive = score below 0.9.
# Columns and labels:
# [1] = biological target: Voltage-gated inwardly rectifying potassium channel KCNH2 (Homo sapiens) (UniProt Q12809); assay: NVS_IC_hKhERGCh: NovaScreen (NVS) Ion Channel Assay for human Potassium Channel ERG (KhERGCh) (AID 2283333)
# Method in brief: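 Cell-free radioligand competition binding on hERG protein extracted from CHO cells, read by filter-based scintillation counting 0.75 h after dosing. Primary screen at 25 uM in duplicate, actives followed in concentration series. Signal loss fitted versus DMSO.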
# [2] = biological target: Glutamate receptor ionotropic, kainate 1 (Rattus norvegicus) (UniProt P22756); assay: NVS_IC_rKAR: NovaScreen (NVS) Ion Channel Assay for rat Kainic Acid Receptors (KAR) (AID 2283334; active = hit-call score of the fitted dose curve at least 0.9, where 1 is the maximum; inactive = score below 0.9)
# Method in brief: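 Radioligand displacement binding using rat forebrain membranes, 1 h incubation, filter-based scintillation counting. Screened in duplicate at 25 uM, with actives retested in concentration-response up to 50 uM; fitted against DMSO.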
# [3] = system: guinea pig Histamine Receptor (H2), gene 100729734; assay: NVS_GPCR_gH2: NovaScreen (NVS) G Protein-Coupled Receptor Assay for guinea pig Histamine Receptor (H2) (AID 2283342)
# Method in brief: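 Radioligand displacement on guinea pig striatal membranes, 1 h after dosing, filter-based scintillation counting; loss of signal versus DMSO. Single-point screen at 25 uM in duplicate, then concentration-response up to 50 uM.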
# [4] = biological target: Small conductance calcium-activated potassium channel protein 1 (Rattus norvegicus) (UniProt P70606); assay: NVS_IC_rKCaCh: NovaScreen (NVS) Ion Channel Assay for rat Potassium Channel, Ca2+ Act., VI (KCaCh) (AID 2283336)
# Method in brief: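 Radioligand binding to rat forebrain membranes, cell-free, read 1 hour after dosing by filter-based scintillation counting. Compounds first run in duplicate at 25 uM, actives then in concentration series; loss of signal vs DMSO indicates displacement.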
# [5] = NVS_IC_rCaBTZCHL: NovaScreen (NVS) Ion Channel Assay for Calcium Channel, Type L, Benzothiazepine Site (CaBTZCHL) (AID 2283337)
# Method in brief: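 Radioligand displacement at the benzothiazepine site using rat cortical membranes; bound label measured by filtration and scintillation counting 1.5 h after dosing. Single-point 25 uM in duplicate, then concentration series; DMSO baseline.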
# [6] = biological target: bovine Gamma-Aminobutyric Acid Type A Receptor Agonist (GABAR Agonist), GABRA1 (gene 780973) (UniProt P08219); assay: NVS_LGIC_bGABAR_Agonist: NovaScreen (NVS) Ligand-Gated Ion Channel Assay for bovine Gamma-Aminobutyric Acid Type A Receptor Agonist (GABAR Agonist) (AID 2283338)
# Method in brief: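 Radioligand binding to bovine cerebellar membranes in agonist format, read by filter-based scintillation counting after 1 h. Primary screen in duplicate at 25 uM, with actives followed in concentration series. Gain of signal versus DMSO.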
# [7] = biological target: human Constitutive Androstane Receptor (CAR), NR1I3 (gene 9970) (UniProt Q14994); assay: NVS_NR_hCAR_Antagonist: NovaScreen (NVS) Nuclear Receptor Binding Assay for human Constitutive Androstane Receptor Antagonism (CAR) (AID 2283344)
# Method in brief: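 Cell-free TR-FRET binding read 1 h after dosing, antagonist mode; loss of signal versus DMSO baseline. Primary screen in duplicate at a single 25 uM; actives retested in concentration series.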
# [8] = biological target: Estrogen receptor (Homo sapiens) (UniProt P03372); assay: OT_ER_ERaERa_1440: Odyssey Thera (OT) 24-hour HEK293T Protein-Complementation Assay for Estrogen Receptor-alpha/-alpha Homodimer (AID 2283349);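 also: hits raise fluorescence above DMSO for agonists and antagonists alike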
# Method in brief: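 Readout is the rise in mean fluorescence from reporter fragment complementation when ERα LBD (aa 310-547) units dimerize in HEK293T cells. Measured 24 h after dosing and analysed as increase over DMSO control.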
# [9] = biological target: Estrogen receptor (Homo sapiens) + Estrogen receptor beta (Homo sapiens) (UniProt P03372+Q92731); assay: OT_ER_ERaERb_0480: Odyssey Thera (OT) 8-hour HEK293T Protein-Complementation Assay for Estrogen Receptor-alpha/-beta Heterodimer (AID 2283352)
# Method in brief: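 Fluorescence increase from reconstituted reporter fragments, quantified by laser scanning cytometer, reflects ER-alpha/ER-beta heterodimer formation in human HEK293T cells. Exposure 8 h; positive-direction fitting against DMSO vehicle.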
# [10] = biological target: Androgen Receptor/SRC-1 Co-activator, AR (gene 367) (UniProt P10275); assay: OT_AR_ARSRC1_0960: Odyssey Thera (OT) 16-hour HEK293T Protein-Complementation Assay for Androgen Receptor/SRC-1 Co-activator (AID 2283353);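 also: actives raise the signal above DMSO so potency reflects increased AR and SRC-1 complex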
# Method in brief: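 HEK293T cells stably expressing AR and SRC-1 fused to Venus YFP fragments, imaged 16 h after dosing. Nuclear/cytoplasmic fluorescence ratio at 488 nm from at least 400 cells per image; gain of signal relative to DMSO.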
# NCBI gene 100848466 = assay: NVS_NR_bPR: NovaScreen (NVS) Nuclear Receptor Binding Assay for bovine Progextron Receptor (PR) (AID 2283343);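 as to AC50: actives lower bound radioligand signal below DMSO meaning displacement of the label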
# Method in brief: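 Bovine uterine membrane preparation, cell-free; radioligand competitive displacement measured by scintillation counting 18 hours after dosing. Loss of signal versus DMSO baseline indicates binding; primary HTS single concentration 25 uM in duplicate, actives followed in concentration series.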
# [11] = biological target: bovine Estrogen Receptor (ER), ESR1 (gene 407238) (UniProt P49884); assay: NVS_NR_bER: NovaScreen (NVS) Nuclear Receptor Binding Assay for bovine Estrogen Receptor (ER) (AID 2283345);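 also: actives lower the bound radioligand count which means they displace the ER ligand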
# Method in brief: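 Cell-free radioligand binding with bovine uterine membrane extracts, read 18 hours after dosing by scintillation counting. Loss of signal versus DMSO baseline indicates displacement. Primary screen run in duplicate at 25 uM, actives followed in concentration series.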
# [12] = biological target: Estrogen receptor (Homo sapiens) (UniProt P03372); assay: NVS_NR_hER: NovaScreen (NVS) Nuclear Receptor Binding Assay for human Estrogen Receptor (ER) (AID 2283348)
# Method in brief: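 Cell-free radioligand binding with protein extracted from MCF7 cells; scintillation counting 18 hours after dosing. Loss of signal versus DMSO baseline read as displacement; primary single-concentration screen at 25 uM in duplicate, actives retested in concentration series.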
# [13] = biological target: Bile acid receptor (Homo sapiens) (UniProt Q96RI1); assay: NVS_NR_hFXR_Antagonist: NovaScreen (NVS) Nuclear Receptor Binding Assay for human Farnesoid X Receptor Antagonism (FXR) (AID 2283350)
# Method in brief: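 Cell-free TR-FRET ligand-binding read-out on human FXR (NR1H4) in antagonist mode, measured 1 h after dosing. Primary screen in duplicate at 25 uM, actives retested in concentration series; signal loss scored versus DMSO.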
# [14] = biological target: rat Peripheral-type Benzodiazepine Receptor (PBR), Tspo (gene 24230) (UniProt P16257); assay: NVS_MP_rPBR: NovaScreen (NVS) Membrane Protein Assay for rat Peripheral-type Benzodiazepine Receptor (PBR) (AID 2283335)
# Method in brief: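 Rat kidney membranes; radioligand binding with displacement, filter-based scintillation counting, 1 h incubation. Primary screen in duplicate at 25 uM, actives followed in concentration series; loss of binding vs DMSO.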
# Chain of human Constitutive Androstane Receptor (CAR), NR1I3 (gene 9970) (Q14994 whole entry, looked up): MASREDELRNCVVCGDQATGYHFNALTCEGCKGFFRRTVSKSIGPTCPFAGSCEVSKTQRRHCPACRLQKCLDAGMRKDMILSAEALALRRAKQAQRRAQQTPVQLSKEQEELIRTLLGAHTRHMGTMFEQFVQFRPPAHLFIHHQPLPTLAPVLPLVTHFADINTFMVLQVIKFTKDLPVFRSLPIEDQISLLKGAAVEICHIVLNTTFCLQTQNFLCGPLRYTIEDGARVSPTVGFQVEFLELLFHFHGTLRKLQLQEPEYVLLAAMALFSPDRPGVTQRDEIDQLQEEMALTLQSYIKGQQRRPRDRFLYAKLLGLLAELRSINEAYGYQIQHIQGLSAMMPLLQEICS
# Chain of Estrogen receptor (Homo sapiens) (P03372 whole entry, looked up, the tested form may be a part): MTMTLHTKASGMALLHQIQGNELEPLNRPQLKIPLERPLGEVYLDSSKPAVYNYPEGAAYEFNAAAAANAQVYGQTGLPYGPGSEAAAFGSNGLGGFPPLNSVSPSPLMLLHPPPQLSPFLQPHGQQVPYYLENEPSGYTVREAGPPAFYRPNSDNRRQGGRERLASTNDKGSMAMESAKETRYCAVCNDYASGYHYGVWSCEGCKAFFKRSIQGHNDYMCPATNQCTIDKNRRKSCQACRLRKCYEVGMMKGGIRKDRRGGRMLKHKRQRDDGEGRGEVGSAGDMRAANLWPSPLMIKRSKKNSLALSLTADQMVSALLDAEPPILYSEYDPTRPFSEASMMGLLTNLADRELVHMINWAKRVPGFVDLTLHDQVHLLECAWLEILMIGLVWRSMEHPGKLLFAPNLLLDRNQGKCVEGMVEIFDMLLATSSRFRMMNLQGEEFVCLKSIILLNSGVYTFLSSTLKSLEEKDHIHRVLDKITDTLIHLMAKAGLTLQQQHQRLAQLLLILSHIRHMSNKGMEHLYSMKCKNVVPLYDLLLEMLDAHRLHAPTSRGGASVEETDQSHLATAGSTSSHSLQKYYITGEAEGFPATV
# Chain of Estrogen receptor (Homo sapiens) + Estrogen receptor beta (Homo sapiens) (P03372 whole entry, looked up, the tested form may be a part): as above
# Chain of Estrogen receptor (Homo sapiens) + Estrogen receptor beta (Homo sapiens) (Q92731 whole entry, looked up, the tested form may be a part): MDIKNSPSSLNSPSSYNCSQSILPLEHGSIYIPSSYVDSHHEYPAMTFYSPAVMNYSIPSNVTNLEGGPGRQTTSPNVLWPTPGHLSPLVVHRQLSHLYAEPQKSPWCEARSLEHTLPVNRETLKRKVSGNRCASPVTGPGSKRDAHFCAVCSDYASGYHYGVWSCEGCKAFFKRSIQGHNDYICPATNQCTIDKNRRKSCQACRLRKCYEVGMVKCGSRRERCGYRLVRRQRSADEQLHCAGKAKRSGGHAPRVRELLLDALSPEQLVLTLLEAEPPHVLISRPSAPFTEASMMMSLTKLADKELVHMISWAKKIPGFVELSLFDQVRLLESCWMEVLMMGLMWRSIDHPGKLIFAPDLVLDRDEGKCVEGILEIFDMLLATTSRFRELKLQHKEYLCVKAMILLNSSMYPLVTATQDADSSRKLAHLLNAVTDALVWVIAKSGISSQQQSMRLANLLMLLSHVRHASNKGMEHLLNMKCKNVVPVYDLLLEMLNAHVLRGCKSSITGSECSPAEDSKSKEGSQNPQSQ
# Chain of bovine Estrogen Receptor (ER), ESR1 (gene 407238) (P49884 whole entry, looked up): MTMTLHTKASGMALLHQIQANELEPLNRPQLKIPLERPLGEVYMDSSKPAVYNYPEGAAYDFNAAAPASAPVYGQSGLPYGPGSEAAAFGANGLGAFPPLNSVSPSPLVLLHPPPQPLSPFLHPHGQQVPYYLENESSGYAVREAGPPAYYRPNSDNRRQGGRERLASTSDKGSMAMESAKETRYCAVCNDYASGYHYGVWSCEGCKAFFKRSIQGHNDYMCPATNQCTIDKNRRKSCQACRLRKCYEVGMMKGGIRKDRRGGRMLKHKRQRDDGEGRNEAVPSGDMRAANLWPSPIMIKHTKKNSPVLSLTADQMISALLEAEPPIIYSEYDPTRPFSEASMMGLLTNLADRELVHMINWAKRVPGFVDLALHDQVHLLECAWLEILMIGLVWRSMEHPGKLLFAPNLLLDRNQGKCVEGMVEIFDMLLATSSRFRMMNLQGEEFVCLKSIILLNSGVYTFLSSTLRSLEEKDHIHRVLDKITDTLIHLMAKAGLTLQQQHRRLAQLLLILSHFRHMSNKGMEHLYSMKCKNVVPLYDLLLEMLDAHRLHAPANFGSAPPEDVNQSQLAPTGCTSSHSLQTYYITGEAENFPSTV
# Chain of rat Peripheral-type Benzodiazepine Receptor (PBR), Tspo (gene 24230) (P16257 whole entry, looked up): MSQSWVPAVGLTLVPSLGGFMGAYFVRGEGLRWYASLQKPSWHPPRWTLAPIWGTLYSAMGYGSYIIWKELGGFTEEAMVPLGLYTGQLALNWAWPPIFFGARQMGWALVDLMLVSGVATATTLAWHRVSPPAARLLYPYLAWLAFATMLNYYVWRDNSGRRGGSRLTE
# Chain of Androgen Receptor/SRC-1 Co-activator, AR (gene 367) (P10275 whole entry, looked up, the tested form may be a part): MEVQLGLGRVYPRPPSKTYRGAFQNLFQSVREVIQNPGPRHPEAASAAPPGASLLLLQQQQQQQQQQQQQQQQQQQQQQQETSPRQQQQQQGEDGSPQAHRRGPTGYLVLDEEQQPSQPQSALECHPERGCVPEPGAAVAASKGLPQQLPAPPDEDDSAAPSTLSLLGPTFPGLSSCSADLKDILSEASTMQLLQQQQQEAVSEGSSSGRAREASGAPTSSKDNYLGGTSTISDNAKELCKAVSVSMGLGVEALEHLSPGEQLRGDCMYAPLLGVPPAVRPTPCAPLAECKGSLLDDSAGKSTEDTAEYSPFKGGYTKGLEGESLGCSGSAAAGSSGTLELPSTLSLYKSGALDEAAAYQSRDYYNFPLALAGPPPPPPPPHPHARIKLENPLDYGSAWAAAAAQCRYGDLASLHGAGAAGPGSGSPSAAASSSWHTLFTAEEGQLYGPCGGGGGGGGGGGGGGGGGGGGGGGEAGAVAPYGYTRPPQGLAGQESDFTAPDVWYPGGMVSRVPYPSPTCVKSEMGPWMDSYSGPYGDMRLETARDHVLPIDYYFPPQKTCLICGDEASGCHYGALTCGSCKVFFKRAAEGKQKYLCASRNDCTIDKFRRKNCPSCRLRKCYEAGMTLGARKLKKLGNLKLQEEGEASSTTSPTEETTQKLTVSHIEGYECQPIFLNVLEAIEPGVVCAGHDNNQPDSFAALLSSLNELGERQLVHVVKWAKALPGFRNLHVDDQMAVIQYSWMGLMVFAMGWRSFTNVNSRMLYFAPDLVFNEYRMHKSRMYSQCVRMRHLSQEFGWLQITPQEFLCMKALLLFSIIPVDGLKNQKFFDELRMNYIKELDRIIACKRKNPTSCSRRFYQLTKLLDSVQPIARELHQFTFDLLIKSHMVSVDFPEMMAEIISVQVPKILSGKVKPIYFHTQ
# Chain of Voltage-gated inwardly rectifying potassium channel KCNH2 (Homo sapiens) (Q12809 whole entry, looked up): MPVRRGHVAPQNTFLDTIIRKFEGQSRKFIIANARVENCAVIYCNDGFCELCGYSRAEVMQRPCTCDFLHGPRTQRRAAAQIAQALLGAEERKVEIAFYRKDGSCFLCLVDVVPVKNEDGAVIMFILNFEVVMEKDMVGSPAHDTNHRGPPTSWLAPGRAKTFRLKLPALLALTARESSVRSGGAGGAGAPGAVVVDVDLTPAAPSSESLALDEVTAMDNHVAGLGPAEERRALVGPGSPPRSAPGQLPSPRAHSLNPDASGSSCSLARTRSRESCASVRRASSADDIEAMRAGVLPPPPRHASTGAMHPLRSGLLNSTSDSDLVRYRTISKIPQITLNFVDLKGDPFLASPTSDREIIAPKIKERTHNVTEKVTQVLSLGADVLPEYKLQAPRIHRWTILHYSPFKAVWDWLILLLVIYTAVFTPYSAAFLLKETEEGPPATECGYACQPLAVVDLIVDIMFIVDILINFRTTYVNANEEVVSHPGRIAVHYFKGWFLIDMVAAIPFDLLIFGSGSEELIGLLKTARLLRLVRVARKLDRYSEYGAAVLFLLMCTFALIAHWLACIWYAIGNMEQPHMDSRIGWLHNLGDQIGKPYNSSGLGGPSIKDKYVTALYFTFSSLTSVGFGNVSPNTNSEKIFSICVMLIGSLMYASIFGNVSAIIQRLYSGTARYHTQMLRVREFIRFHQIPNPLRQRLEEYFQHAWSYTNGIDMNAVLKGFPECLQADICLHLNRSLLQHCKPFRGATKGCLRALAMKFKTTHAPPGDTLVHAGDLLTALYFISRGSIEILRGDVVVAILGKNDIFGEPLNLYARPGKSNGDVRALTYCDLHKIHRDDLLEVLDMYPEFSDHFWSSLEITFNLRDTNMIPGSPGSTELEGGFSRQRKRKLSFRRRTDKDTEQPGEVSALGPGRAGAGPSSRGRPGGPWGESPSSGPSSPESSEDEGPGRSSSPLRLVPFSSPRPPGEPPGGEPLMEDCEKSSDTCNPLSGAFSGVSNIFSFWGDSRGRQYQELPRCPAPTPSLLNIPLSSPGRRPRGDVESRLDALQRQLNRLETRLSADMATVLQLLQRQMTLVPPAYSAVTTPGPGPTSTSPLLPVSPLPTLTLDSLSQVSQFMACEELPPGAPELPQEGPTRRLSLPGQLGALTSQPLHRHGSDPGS
# Chain of Bile acid receptor (Homo sapiens) (Q96RI1 whole entry, looked up): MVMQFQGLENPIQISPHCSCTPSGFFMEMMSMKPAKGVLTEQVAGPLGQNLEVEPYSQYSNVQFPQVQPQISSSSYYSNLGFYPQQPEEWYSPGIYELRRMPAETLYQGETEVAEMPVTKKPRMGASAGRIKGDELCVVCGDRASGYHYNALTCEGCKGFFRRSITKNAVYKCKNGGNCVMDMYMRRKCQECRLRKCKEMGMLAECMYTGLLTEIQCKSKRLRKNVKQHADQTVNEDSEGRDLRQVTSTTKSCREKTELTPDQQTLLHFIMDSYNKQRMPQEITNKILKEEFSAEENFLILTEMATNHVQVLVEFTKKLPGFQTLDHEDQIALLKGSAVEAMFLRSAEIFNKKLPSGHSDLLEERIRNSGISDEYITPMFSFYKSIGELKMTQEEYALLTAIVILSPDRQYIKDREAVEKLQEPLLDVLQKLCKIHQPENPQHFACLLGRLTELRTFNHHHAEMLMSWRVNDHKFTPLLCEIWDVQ
smiles,measurement,setting,value
C=CCOC(Cn1ccnc1)c1ccc(Cl)cc1Cl (stereo not drawn),AC50,[1],12.5 µM (active)
same,outcome,[2],inactive
same,AC50,[3],6.78 µM (active)
Cc1nn(C)c(Oc2ccccc2)c1C=NOCc1ccc(C(=O)OC(C)(C)C)cc1,outcome,[1],inactive
C[C@]12CC[C@@H]3c4ccc(O)cc4C[C@@H](CCCCCCCCCS(=O)CCCC(F)(F)C(F)(F)F)[C@H]3[C@@H]1CC[C@@H]2O (stereo partly drawn),outcome,[4],inactive
same,AC50,[5],1.45 µM (active)
same,outcome,[3],inactive
CC(C)(c1ccc(O)cc1)c1ccc(O)cc1,outcome,[5],inactive
COc1nc(C)nc(NC(=O)NS(=O)(=O)c2ccccc2OCCCl)n1,outcome,[6],inactive
O=C(O)C1(C(=O)Nc2ccc(Cl)cc2Cl)CC1,AC50,[7],9.08 µM (active)
same,outcome,[8],inactive
same,outcome,[9],inactive
same,outcome,[10],inactive
CCOC(=O)NCCOc1ccc(Oc2ccccc2)cc1,outcome,[7],inactive
same,outcome,[8],inactive
CC(C)CCCCCCc1ccc(O)cc1,outcome,NCBI gene 100848466,inactive
same,AC50,[11],16.7 µM (active) [middle of 4 runs]
same,AC50,[8],2.42 µM (active)
same,AC50,[9],1.36 µM (active) and 1.78 µM (active) and 1.89 µM (active)
COCCO,outcome,[11],inactive
same,outcome,[8],inactive
CCOC(=O)c1ccc(O)cc1,outcome,[11],inactive
same,AC50,[12],10.5 µM (active) and 4.61 µM (active)
same,outcome,[12],inactive
same,AC50,[8],47 µM (active) and 52.6 µM (active) and 67.5 µM (active)
same,outcome,[8],inactive
same,AC50,[9],30.6 µM (active) and 27.1 µM (active) and 28 µM (active)
same,outcome,[9],inactive
CCCN(CCC)c1c([N+](=O)[O-])cc(C(F)(F)F)c(N)c1[N+](=O)[O-],outcome,[8],inactive
same,AC50,[9],428 nM (active)
COC(=O)c1ccc(CNS(C)(=O)=O)cc1S(=O)(=O)NC(=O)Nc1nc(OC)cc(OC)n1,outcome,[7],inactive
same,outcome,[12],inactive
OB(O)O,outcome,[8],inactive
COC(=O)c1cccc(C)c1S(=O)(=O)NC(=O)Nc1nc(OCC(F)(F)F)nc(N(C)C)n1,outcome,[13],inactive
CCOC(=O)C(C)Oc1ccc(Oc2nc3ccc(Cl)cc3o2)cc1 (stereo not drawn),outcome,[10],inactive
c1ccc2[nH]c(-c3cscn3)nc2c1,outcome,[8],inactive
same,outcome,[10],inactive
C[C@]12C[C@H](O)[C@H]3[C@@H](CCC4=CC(=O)CC[C@@]43C)[C@@H]1CC[C@@H]2C(=O)CO,AC50,NCBI gene 100848466,0.875 µM (active)
same,outcome,[11],inactive
same,outcome,[12],inactive
same,outcome,[8],inactive
same,outcome,[9],inactive
CCCOC(=O)c1ccc(C(=O)OCCC)nc1,outcome,[7],inactive
same,outcome,[8],inactive
same,outcome,[9],inactive
CCCCOC(=O)[C@@H](C)Oc1ccc(Oc2ccc(C(F)(F)F)cn2)cc1,outcome,[14],inactive
same,outcome,[8],inactive
same,outcome,[9],inactive
CCSC(=O)N(CC(C)C)CC(C)C,outcome,[8],inactive
same,outcome,[9],inactive
same,outcome,[10],inactive
O=C(O)c1ccccc1,outcome,[12],inactive
same,outcome,[8],inactive
CC(=O)[C@H]1CC[C@H]2[C@@H]3CCC4=CC(=O)CC[C@]4(C)[C@H]3CC[C@]12C,outcome,[4],inactive
same,AC50,NCBI gene 100848466,0.00229 µM (active)
same,AC50,[11],12.4 µM (active)
same,outcome,[11],inactive
same,outcome,[12],inactive
same,outcome,[8],inactive
same,outcome,[9],inactive
CCCCOC(=O)C(C)Oc1ccc(Oc2ccc(C(F)(F)F)cn2)cc1 (stereo not drawn),outcome,[11],inactive
same,outcome,[8],inactive
same,outcome,[9],inactive
COc1c(Cl)ccc(Cl)c1C(=O)O,outcome,[11],inactive
same,outcome,[12],inactive
same,outcome,[8],inactive
same,outcome,[9],inactive
CCN(CC)C(=O)c1cccc(C)c1,AC50,[14],8.73 µM (active)
same,outcome,[12],inactive
same,outcome,[8],inactive
same,outcome,[13],inactive
CN(C)C(=O)Nc1ccc(Cl)c(Cl)c1,AC50,[14],8.92 µM (active)
same,outcome,[8],inactive
same,outcome,[10],inactive
COC(=O)c1ccccc1C(=O)O,outcome,[3],inactive
same,outcome,[7],inactive
same,outcome,[8],inactive
same,outcome,[9],inactive
O=C(Nc1ccc([N+](=O)[O-])cc1Cl)c1cc(Cl)ccc1O,outcome,[8],inactive
same,outcome,[9],inactive
CCN(Cc1c(F)cccc1Cl)c1c([N+](=O)[O-])cc(C(F)(F)F)cc1[N+](=O)[O-],AC50,[8],15.2 µM (active)
same,AC50,[9],7660 nM (active)
CCC(O)=C1C(=O)CC(C(=O)O)CC1=O (stereo not drawn),outcome,[7],inactive
C#C[C@]1(O)CC[C@H]2[C@@H]3CCC4=CC(=O)CC[C@@H]4[C@H]3CC[C@@]21CC,AC50,NCBI gene 100848466,0.00453 µM (active)
same,AC50,[11],6.85 µM (active)
same,outcome,[11],inactive
same,AC50,[8],50.7 µM (active)
same,outcome,[8],inactive
C#CCOC(=O)[C@@H](C)Oc1ccc(Oc2ncc(Cl)cc2F)cc1,outcome,[14],inactive
same,outcome,[12],inactive
same,outcome,[8],inactive
same,outcome,[9],inactive
CCOC(=O)[C@H](C)Oc1ccc(Oc2nc3ccc(Cl)cc3o2)cc1,AC50,[7],0.182 µM (active)
